Among all 350,000 compounds or so, about 31,000 (8.9%) were called active. Inconclusive results (about 15%) are left out. The list comes from a sample in which actives are over-represented; it also holds similar structures and randomly drawn compounds. Values without a mark were called inactive. The call rests on the fitted dose curve; in most records, active means well fitted inhibition curve with a large enough effect; inconclusive means small, poorly fitted or top-dose-only effect; inactive means no such curve, though single readings can be large or run the other way.
Molecular target: Histone-lysine N-methyltransferase EHMT2 (Homo sapiens) (UniProt Q96KQ7)
Test: qHTS Assay for Inhibitors of Histone Lysine Methyltransferase G9a; further: nearly all actives have a fitted effect of over 75% in size
Conditions: G9a H3K9 monomethylation, AlphaScreen, 2 h; series mostly up to 59 µM; activity, negative = inhibition: at the top concentration
In short: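 Chemiluminescent proximity detection of H3K9 monomethylation, read after 10 min bead incubation in the dark. Reaction: 20 nM G9a, 500 nM biotin-H3K9 peptide, 20 uM SAM cofactor, 2 h, room temperature, following 15 min enzyme-compound preincubation.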
On the % scale 0 is the no-effect control and ±100 the full control effect; potency means the concentration at half of the fitted maximal effect.

Chain of Histone-lysine N-methyltransferase EHMT2 (Homo sapiens) (Q96KQ7 913-1193 limits assumed): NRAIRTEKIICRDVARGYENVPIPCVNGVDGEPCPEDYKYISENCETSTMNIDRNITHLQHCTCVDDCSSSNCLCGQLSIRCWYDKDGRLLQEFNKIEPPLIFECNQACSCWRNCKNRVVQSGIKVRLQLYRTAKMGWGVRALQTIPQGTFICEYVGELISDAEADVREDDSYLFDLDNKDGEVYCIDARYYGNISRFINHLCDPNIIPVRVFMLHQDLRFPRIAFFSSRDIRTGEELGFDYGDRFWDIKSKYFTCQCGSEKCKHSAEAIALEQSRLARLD

Point of comparison: `CCOC(=O)c1ccc(CN(Cc2ccccc2)S(=O)(=O)c2ccc(Cl)cc2)cc1`, “activity, negative = inhibition” value 21.8%. Against it:
- COc1ccc(NC(=O)COCc2cc(-c3ccco3)on2)cc1 — lower, -6.26%
- COC(=O)c1ccc(/C=N\n2c(C)nnc2C)cc1 — lower, -23%
- COc1ccc(-c2nn(CC(=O)Nc3ccccc3F)c3c2cnc2ccc(F)cc23)cc1 — lower, 6.33%
- CCOC(=O)c1cccc(NC(=O)Cn2cnc3nc4c(cc3c2=O)CCCC4)c1 — lower, 7.81%
- Cc1cccc(Cn2c(CN3CCC(C(=O)NCc4ccccc4Cl)CC3)cc3ccccc32)c1 — lower, -2.03%
- CCCN(CCC)CCNC(=O)Cn1cnc2sc(C)c(S(=O)(=O)N3CCC(C)CC3)c2c1=O — lower, 2.22%
- COc1ccc(OCC(=O)NCCS(=O)(=O)N2CCN(c3ccc(F)cc3)CC2)cc1 — lower, 17.9%
- CC(=O)Nc1ccc(NC(=O)CCCc2nc(-c3ccc(C(C)(C)C)cc3)no2)cc1 — lower, -1.05%
- CCOC(=O)c1c(-c2ccccc2)oc2ccc(OCC(N)=O)cc12 — lower, 6.55%
- COc1ccc(CCNC(=O)c2cc3cccc4c3n2CC(C)S4)c(OC)c1OC (stereo not given) — lower, -4.92%
- COc1ccc(Cc2nc3ccc(C(=O)NCc4ccccc4C)cc3o2)cc1 — lower, -3.49%
- CC(=O)NC(Cc1c[nH]c2ccccc12)C(=O)O (stereo not given) — lower, 19.7%
- Cc1ccc(C(=O)N/C(=C/c2ccco2)C(=O)NCCc2c[nH]c3ccccc23)cc1C — lower, -22.3%
- COc1ccccc1Cc1nc2ccccc2nc1SCC(=O)N1CCCc2ccccc21 — lower, -10.3%
- Cc1cccc(NC(=O)N2CCN(C)c3ncccc32)c1C — lower, -30.4%
- Cc1nn(-c2ccc(F)cc2)c(-n2cccc2)c1C(=O)N1CCN(c2ccccc2)CC1 — lower, -34.6%
- COc1ccc(OCCNC(=O)c2cc(C3CC3)nc3c2cnn3C(C)C)cc1 — lower, -3.26%
- Cc1cccc(NC(=O)C2CCN(S(=O)(=O)c3c(C)noc3/C=C/c3ccco3)CC2)c1 — lower, -51.3%
- Cc1noc(/C=C/c2ccco2)c1S(=O)(=O)N1CCC(C(=O)Nc2ccc(Cl)cn2)CC1 — lower, -13.2%
- CC(C)c1nc(N2CCOCC2)c(C#N)c2c1COC(C)(C)C2 — lower, 5.75%
- COc1ccc(CSc2nc(N3CCOCC3)c3c(c2C#N)CC(C)(C)OC3)cc1 — lower, 4.28%
- CN(C)CCCNC(=S)NCc1ccc(Cl)cc1 — lower, -7.32%
- CCc1nn(CC(=O)Nc2cccc(C)c2C)c(=O)c2cc3sccc3n12 — lower, 1.85%
- COc1ccc(Cc2nc3ccc(C(=O)NCc4ccccc4Cl)cc3o2)cc1 — lower, 1.3%
- O=C(Nc1ccc(O)c(-c2nc3ccccc3o2)c1)c1ccc(-c2cccc(Cl)c2)o1 — higher, 57.4%
- Cc1ccnc(N2CCCC(C(=O)NC3CC3)C2)n1 (stereo not given) — lower, -9.69%
- O=C(NCc1ccc(F)cc1)c1ccc2nc(N3CCCCC3)sc2c1 — higher, 23%
- COC(=O)c1scc(-c2ccccc2)c1S(=O)(=O)Nc1ccccc1 — lower, -8.11%
- Cc1ccc(C(=O)/C=C/c2c(C)nn(-c3ccccc3)c2Cl)cc1 — lower, -24.2%
- COc1cccc(CNc2nccn(-c3ccc(OC)c(OC)c3)c2=O)c1 — lower, 6.99%
- CC(NC(=O)c1cc(Sc2ccc(F)cc2F)nc2ccccc12)c1ccccc1 (stereo not given) — lower, 2.44%
- COc1ccc(CNc2nc(-c3ccc(Cl)cc3)nn2S(=O)(=O)c2ccc(C)cc2)cc1 — lower, 8.34%
- CCC(=O)N1CCc2cc(CNC(=O)Nc3ccccc3Cl)ccc21 — lower, 10.3%
- Cc1cc(Cl)ccc1NC(=O)Cc1ccc(NC(=O)N2CCCCc3ccccc32)cc1 — lower, 7.58%

Point of comparison: `CCN(CC)S(=O)(=O)c1ccc2nc(COC(=O)c3n[nH]c4ccccc34)[nH]c2c1`, activity, negative = inhibition 12.7% [at 12.7 µM]. Against it:
- CC(OC(=O)/C=C/c1ccccc1)C(=O)NC1CCCCC1C (stereo not given) — higher, 27.1% [at 12.7 µM]
- CCCCN(C(=O)C1=NN(c2cc(C)ccc2C)C(=O)CC1)c1c(N)n(CCC)c(=O)[nH]c1=O — lower, -9.41% [at 12.7 µM]
- CC(NCC(=O)Nc1ccccc1C(=O)NC1CC1)c1ccccc1Cl (stereo not given) — lower, 3.45% [at 12.7 µM]
- COc1ccc(Cl)cc1NC(=O)C1CC(=O)N(c2ccc(F)cc2)C1 (stereo not given) — lower, -1.46% [at 12.7 µM]
- CC(C)(O)c1ccccc1CC[C@H](SCC1(CC(=O)O)CC1)c1cccc(/C=C/c2ccc3ccc(Cl)cc3n2)c1 — lower, 1.82% [at 12.7 µM]
- O=C(COC(=O)C1CC2CCCC(C1)C2=O)NC(=O)c1ccccc1 (stereo not given) — lower, -4.63% [at 12.7 µM]
- Cc1nn(-c2ccccc2)c(Cl)c1C(=O)Nc1ccccc1 — higher, 50.1% [at 12.7 µM]
- Cc1ccc(-c2cnc(NC(=O)CCC(=O)N(C)Cc3ccccc3)n2C)cc1 — lower, -4.41% [at 12.7 µM]

Point of comparison: `O=S(=O)(c1ccccc1)N1CCC(c2ccccc2)CC1`, activity, negative = inhibition 0.779% [at 2.33 µM]. Against it:
- O=C(CSc1n[nH]c(-c2cccs2)n1)N1CCCCC1 — lower, -2.34% [at 2.33 µM]
- COc1ccc(CCNC(=O)COc2ccc3c(c2)OCO3)cc1 — higher, 13.4% [at 2.33 µM]
- COCCCNC(=O)/C(C#N)=C/c1c(N2CCCCCC2)nc2ccccn2c1=O — higher, 7.66% [at 2.33 µM]
- CCOCCn1[nH]c2ccccc2c1=O — lower, -9.31% [at 2.33 µM]
- CC(=O)Nc1ccc(NC(=O)CSc2nnc(C3CC3)n2-c2ccccc2)cc1 — higher, 5.42% [at 2.33 µM]
- CCN(c1ccccc1)S(=O)(=O)c1ccc(OCC(=O)N2CCCC2)cc1 — higher, 12.7% [at 2.33 µM]
- CCCCCCSc1ccc([C@@H]2[C@@H]3C(=O)N(CC)C(=O)[C@@H]3[C@]3(C(=O)OC)CCCCN23)cc1OC — higher, 2.26% [at 2.33 µM]

For `CCN(CC)S(=O)(=O)c1cccc(-c2n[nH]c(=S)n2/N=C/c2ccc(C(=O)OC)cc2)c1`, the Potency was 1.41 µM (active).
`COc1ccc(N2CC(C(=O)NCCS(=O)(=O)N3CCN(c4ccccc4)CC3)CC2=O)cc1` (stereo not given) was tested, and the Potency was “inactive”.
With `COc1ccc(N2CCN(S(=O)(=O)CCNC(=O)C34CC5CC(CC(C5)C3)C4)CC2)cc1` the Potency was 44.7 µM (active).
`CC(=O)c1c(C)n(-c2ccc(N(C)C)cc2)c2ccc(OCC(N)=O)cc12` was tested, and the Potency was 50.1 µM (active).
In the case of `N#C/C(=C/c1ccc(N2CCCCC2)o1)C(=O)NCCc1c[nH]c2ccccc12`, the Potency was 31.6 µM (active).
For `O=C(NC(Cc1c[nH]c2ccccc12)C(=O)O)/C(=C/c1ccco1)NC(=O)c1ccccc1` (stereo not given), the Potency was 28.2 µM (active).
For `COc1ccc(Cl)cc1-n1c(=S)sc2c(=O)n(-c3ccc(F)cc3)c(SCC(=O)O)nc21`, the Potency was 28.2 µM (active).
With `CC[n+]1c(C)n(-c2ccccc2)c2ccc(NC(C)=O)cc21` the Potency was 14.1 µM (active).
`Cc1noc(/C=C/c2ccco2)c1S(=O)(=O)N1CCC(C(=O)N2CCc3ccccc32)CC1` was tested, and the Potency was 44.7 µM (active).
In the case of `CC1(C)Cc2c(C#N)c(SCc3nc4ccccc4[nH]3)nc(N3CCOCC3)c2CO1`, the Potency was 39.8 µM (active).
In the case of `Nc1ccc(N=Nc2ccccc2Cl)c(N)n1`, the Potency was 28.2 µM (active).
In the case of `CN(C(=O)CN(CCO)CC(=O)N(C)C(C)(C)Cc1ccccc1)C(C)(C)Cc1ccccc1`, the Potency was “inactive”.
For `CC(O)CN(Cc1ccc(Cl)cc1)CC(C)O` (stereo not given), the Potency was 14.1 µM (active).
For `OCCN(Cc1ccccc1)Cc1ccc(Cl)cc1`, the Potency was 22.4 µM (active).
`Cc1ccnc(-n2sc3ccccc3c2=O)n1` was tested, and the Potency was 1 µM (active).
With `O=C1CC(c2ccccc2)=NN1c1ccc([N+](=O)[O-])cc1` the Potency was 39.8 µM (active).
`N#CC1=C(N)N(c2ccc(F)cc2)C(=O)C1` was tested, and the Potency was 39.8 µM (active).
With `c1ccc(C2=Nc3cccc4cccc(c34)N2)cc1` the Potency was 8.91 µM (active).
With `Cc1nn(-c2ccccc2)c(Cl)c1/C=C/C(=O)c1ccc(O)cc1` the Potency was 15.8 µM (active).
`Cc1ccc(-c2cnc(NCc3ccc(C(C)C)cc3)n2C)cc1` was tested, and the Potency was 2.82 µM (active).
In the case of `O=C(Cc1ccc2c(c1)CCCC2)Nc1ccccc1Cl`, the Potency was 44.7 µM (active).

Point of comparison: `Cc1nn(-c2ccc([N+](=O)[O-])cc2)c(N)c1-c1ccccc1`, “activity, negative = inhibition” value -30.9% [at 102 µM]. Against it:
- Cc1ccc(NC(=O)CN(C)C(=O)COC(=O)C(C)(C)Oc2ccc(Cl)cc2)cc1 — higher, 20.6% [at 102 µM]
- CCc1ccc(NC(=O)Cn2nnc(C(=O)NCc3ccc(OC)cc3)c2N)cc1 — higher, 46.9% [at 102 µM]
- CC(=O)c1c(C)n(-c2ccc(C)cc2)c2ccc(O)cc12 — higher, 8.12% [at 102 µM]
- O=C(NCCc1c[nH]c2ccccc12)C(=O)NCC1CCCO1 (stereo not given) — higher, 2.09% [at 102 µM]
- COc1cccc(-n2c(=S)sc3c(=O)n(-c4ccccc4C)c(SCC(=O)O)nc32)c1 — higher, -17% [at 102 µM]
- CC(=O)c1cccc(NC(=O)c2cc(C)nn2-c2ccccc2)c1 — higher, 2.43% [at 102 µM]
- Cc1cccn2c(=O)nc(SCC(=O)NCc3ccccc3Cl)nc12 — higher, -27.8% [at 102 µM]
- O=C(Nc1cccc2cccnc12)c1cccc(Cl)c1 — higher, 279% [at 102 µM]
- CC(C)NC(=O)c1ccc(Cl)cc1Cl — higher, -27.2% [at 102 µM]
- CCC(Cc1ccccc1)NC(=O)C1CCCCC1 (stereo not given) — higher, 10.6% [at 102 µM]
- Oc1ccc(-n2nnnc2SCc2c(F)cccc2Cl)cc1 — higher, 5.84% [at 102 µM]
- Cc1ccnc(SCC(N)=O)n1 — higher, -0.326% [at 102 µM]
- COc1ccc(C2=NN(c3nc4ccccc4s3)C(=O)C2)cc1 — lower, -37.4% [at 102 µM]
- Cn1c(N)cc(-c2ccc(F)cc2)c(C#N)c1=O — higher, 6.89% [at 102 µM]
- O=C1CCCC2=C1C(c1cccs1)CC(=O)N2c1ccc(F)cc1 (stereo not given) — higher, -0.558% [at 102 µM]
- Fc1ccccc1N=C1Nc2cccc3cccc1c23 — higher, 2.38% [at 102 µM]
- CCOc1ccccc1OCC(=O)Nc1ccccc1C(=O)NC1CC1 — lower, -41.6% [at 102 µM]
- CCCN(CC(=O)Nc1ccccc1OC)C(=O)CCC(=O)c1ccc(F)cc1 — higher, 6.88% [at 102 µM]
- Cc1nn(C(C)C(=O)NCCC2=CCCCC2)c(=O)c2nn(-c3ccccc3)c(C)c12 (stereo not given) — higher, 18.6% [at 102 µM]
- CCCC(=O)N1CCN(c2nnc(-c3ccc(C)cc3)c3ccccc23)CC1 — higher, -4.7% [at 102 µM]

`COc1ccccc1C1=Nc2cccc3cccc(c23)N1` gave an activity, negative = inhibition of 39.6% [at 0.501 µM].

Reference: PubChem BioAssay AID504332 (National Center for Advancing Translational Sciences (NCATS), 2011)
